A selection: hits, their analogues and other compounds. The true share with any hit is near 19%.
Giardia killer – kills Giardia lamblia. Giardia lamblia trophozoite viability. activity change, % at 7.66 µM, hits read low. actives 0.15% (n = 340,000). AID 540267; in the data active = activity change below about -80%; inconclusive = between about -30% and that limit;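 also: parasites exposed to compound for two days anaerobically before the ATP read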
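Killing of trophozoites was scored by loss of ATP luminescence after a 48 hrs anaerobic exposure to compounds at 37 deg C, using 100 cells per well.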
DT40 TDP1 CPT – growth inhibition of DT40 Tdp1-/-;hTDP1 cells with camptothecin (screen for TDP1 inhibitors). chicken DT40 Tdp1-/-;hTDP1 cells + 20 nM CPT, ATP luminescence, 48 h. Potency, µM (top dose mostly 46.2 µM), for the others: top-dose activity change, negative = growth inhibition, actives largely listed as inhibitors. actives 12% (n = 420,000). AID 686979; also: potency is read from the fitted curve at half-maximal effect; nearly all actives have a fitted effect of over 55% in size
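Cell growth measured by CellTiter-Glo luminescence after a minimum 48 h, 37 C compound exposure with 20 nM CPT in Tdp1-knockout DT40 cells stably expressing hTDP1, seeded 400/well; qHTS titration format.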
IL-1B inflam inh – inhibitors of inflammasome signaling (IL-1 beta secretion) | THP-1 LPS/ATP IL-1B secretion, AlphaLISA, 16 h; active compounds read low | activity change, % at 57.5 µM | actives 4.7% (n = 360,000) | AID 743279; in the data active = activity change below about -50%; inconclusive = mostly about -30% to -49%
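THP-1 cells pretreated 1 hr with compounds (up to 57.5 uM final), then stimulated with LPS (250 ng/mL final) plus ATP (1.25 mM final); secreted IL-1B measured by AlphaLISA after 16 hr, decreased signal indicating inhibition.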
ELG1 repair inh – inhibitors of ELG1-dependent DNA repair in HEK293T cells; Potency, µM (titrated, usually from 46.1 µM), for the others: at the top dose activity change, negative = inhibition, usual class: inhibitors; AID 504467; HEK293T ELG1-luciferase reporter, luminescence, 16 h; DNA damage induced by 5-fluorouridine; actives 2.3% (n = 330,000); also: potency is read from the fitted curve at half-maximal effect; nearly all actives have a fitted effect of over 55% in size
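Cells (2,000 per well) received 5-fluorouridine plus test compound or DMSO and were incubated 16 hr at 37 °C, 5% CO2. Luciferase activity was read by luminescence 30 min after ONE-Glo addition; signal suppression marked inhibition of damage-induced ELG1 function.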
TDP1 inh – TDP1 (human) enzyme inhibition; actives 0.28% (n = 350,000); AID 485290; Potency, µM (highest dose often 130 µM), for inactives: at the top dose activity change, negative = inhibition, hits mostly inhibitors; recombinant TDP1, AlphaScreen DNA substrate cleavage; also: potency is read from the fitted curve at half-maximal effect; nearly all actives have a fitted effect of over 40% in size
Target sequence (Q9NUW8 whole entry, looked up): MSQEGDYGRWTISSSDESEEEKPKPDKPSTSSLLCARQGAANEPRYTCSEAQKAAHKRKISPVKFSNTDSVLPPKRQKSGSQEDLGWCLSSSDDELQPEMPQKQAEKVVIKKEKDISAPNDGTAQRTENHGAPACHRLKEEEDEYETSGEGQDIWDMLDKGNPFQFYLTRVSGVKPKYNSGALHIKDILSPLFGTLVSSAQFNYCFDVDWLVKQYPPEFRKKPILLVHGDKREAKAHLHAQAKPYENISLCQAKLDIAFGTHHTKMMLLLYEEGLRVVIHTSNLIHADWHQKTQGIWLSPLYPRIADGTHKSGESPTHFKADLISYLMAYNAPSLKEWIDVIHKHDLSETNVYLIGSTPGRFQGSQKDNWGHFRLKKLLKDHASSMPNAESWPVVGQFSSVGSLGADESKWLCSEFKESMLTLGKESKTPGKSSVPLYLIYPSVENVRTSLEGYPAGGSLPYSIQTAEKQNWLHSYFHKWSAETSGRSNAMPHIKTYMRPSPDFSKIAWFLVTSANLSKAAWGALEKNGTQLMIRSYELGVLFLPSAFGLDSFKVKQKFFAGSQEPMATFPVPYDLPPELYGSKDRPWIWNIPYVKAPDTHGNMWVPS
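Recombinant E. coli-expressed Tdp1 (1 nM) preincubated with compound 15 min at RT, then 5'-biotin/3'-phosphotyrosine-FITC DNA substrate (15 nM) added for 5 min. AlphaScreen beads (10 ug/ml) added, 10 min RT; tyrosine-FITC cleavage read as signal loss.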
TDP1 cell noCPT – qHTS for Inhibitors of human tyrosyl-DNA phosphodiesterase 1 (TDP1): qHTS in cells in absence of CPT; actives 15% (n = 420,000); DT40 Tdp1-/- hTDP1 cells, no CPT, ATP luminescence, 48 h; AID 686978, 2013; Potency, µM (series often up to 46.2 µM), for inactives: at the top dose activity change, negative = growth inhibition, most hits filed as inhibitors; also: potency is read from the fitted curve at half-maximal effect; nearly all actives have a fitted effect of over 55% in size
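Compound effects on proliferation are scored in DT40 Tdp1-/-;hTDP1 cells in the absence of CPT. ATP levels (CellTiter-Glo luminescence) are recorded after a ≥48 hr, 37 °C incubation.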
* marks the source's active call; other numbers are inactive results; ? = inconclusive; · = no result shown; [ ] = remark or other dose. Unless noted, calls follow the shape of the dose curve; as a rule, active = well fitted curve in the direction sought with a large enough effect; inconclusive = small, poorly fitted or top-dose-only effect, or another doubt; inactive = no such curve, though single readings can be large; an effect the other way counts as inactive or inconclusive. % is scaled to controls: 0 for no effect and ±100 for the full control effect.

SMILES	Giardia killer	DT40 TDP1 CPT	IL-1B inflam inh	ELG1 repair inh	TDP1 inh	TDP1 cell noCPT
Cc1ccccc1CNC(=O)Cn1cc2c(n1)-c1c(oc(C(=O)N3CCCC3)c1C)CC2	·	?	·	·	8%	?
CCN(CC)CCN(C(=O)c1ccc(C(=O)c2ccccc2)cc1)c1nc2c(OC)cccc2s1	-26	?	-66*	-11%	10%	-23%
COC(=O)c1ccc2c(c1)N(C)S(=O)(=O)c1cnc(SCC(=O)C(C)(C)C)nc1-2	-3	12%	103	16µM*	1%	-2%
Cc1ccc(-c2nnc(Nc3ccc(Cl)c(Cl)c3)c3ccccc23)cc1S(=O)(=O)N(C)C	·	?	·	·	4%[12.3 µM]	?
COc1ccc(CN2CCCN(CC(=O)Nc3cc(C)ccc3C)S2(=O)=O)cc1	·	21µM*	·	·	2%	21µM*
O=C(N/N=C/c1ccc(N2CCOCC2)cc1)C1CC1	-21	8%	8	19%	-1%	-19%
C[C@H]1C=C(C(=O)NCc2nc3ccccc3[nH]2)O[C@@H](OCc2ccc(CO)cc2)C1	-4	-21%	-15	12%	4%	-17%
O=C(Nc1ccccc1)Nc1ccc2ccccc2c1	11	-7%	-1	?	4%	18%
CCc1ccccc1Nc1ncnc2c1cnn2-c1ccc(Cl)cc1	·	16µM*	·	·	5%	?
COc1ccc(CNC(=O)Nc2cn(CC(C)C)c(=O)c3ccccc23)cc1	·	?	·	·	6%	?
O=C(CCn1cccn1)Nc1cccc(C(F)(F)F)c1	·	-1%	·	·	2%	-16%
COc1cccc(-n2cc(C(=O)NCCc3cccc(C)c3)c3ccccc3c2=O)c1	·	?	·	·	0%	18µM*
CCCCC(C)(O)C/C=C/[C@H]1[C@H](O)CC(=O)[C@@H]1CCCCCCC(=O)OC (stereo not given in full)	·	?	·	?	4%	1.5µM*
COc1ccc(/C=C/C(=O)OCC(=O)c2c(N)n(C)c(=O)n(C)c2=O)cc1	6	-20%	13	-1%	5%	-24%
CC(=O)/C(=C(/O)c1ccccc1)c1nc2ccccc2[nH]1	0	0%	-3	?	0%	-10%
Cn1c(/C(C#N)=C(\O)c2cc(Cl)sc2Cl)nc2ccccc21	1	18µM*	39	5%	5%	?
Cn1c(=O)c2c(n3cnnc13)-c1ccccc1CC21CCCC1	-21	?	-12	?	2%	15µM*
S=C(Nc1ccc(Cl)cc1Cl)Nn1cnnc1	48	0%	11	0%	-1%	-20%
CCOc1cc(/C=N/NC(=O)N/N=C/c2ccc(O)c(OCC)c2)ccc1O	-7	2.6µM*	?	·	·	2.9µM*
CCCc1c(C(=O)N/N=C(\C)c2ccccn2)nnn1-c1nonc1N	·	2.6µM*	98	·	·	1.6µM*
NS(=O)(=O)c1ccc(CCNC(=O)c2ccc(Cl)nc2)cc1	-19	-4%	28	13%	·	1%
CCOC(=O)C1(Cc2ccc(Cl)cc2)CCN(Cc2cn(CC)nc2C)CC1	4	16µM*	?	?	8%	?
O=C(CCN1C(=O)c2ccccc2Sc2ncccc21)Nc1ccc(F)cc1F	·	-4%	·	·	0%	-25%
Cc1ccc(NC(=O)CN(C)S(=O)(=O)c2cccc3nsnc23)cc1	18	-2%	-19	-28%	3%	-9%
Cc1cccc(OCC(=O)N(Cc2ccccc2)c2c(N)n(Cc3ccccc3)c(=O)[nH]c2=O)c1	34	18µM*	?	19%	0%	?
SMILES	Giardia killer	DT40 TDP1 CPT	IL-1B inflam inh	ELG1 repair inh	TDP1 inh	TDP1 cell noCPT
CCC(C(=O)NCc1ccccc1)n1c(CSCCOc2ccccc2)nc2ccccc21 (stereo not given)	·	23µM*	-6	·	·	?
O=C(COc1ccc(S(=O)(=O)N2CCOCC2)cc1Cl)NCC1CCCO1 (stereo not given)	-20	-2%	1	-2%	11%	-10%
O=C(Cc1cccs1)Nc1nc(-c2ccc(F)cc2F)cs1	10	10µM*	-70*	?	1%	?
CCN(Cc1ccccc1)Cc1c(O)ccc2c(=O)c(-c3ccc(Cl)cc3)coc12	·	?	·	·	·	21µM*
O=C(Nc1nnc(-c2ccc(F)cc2)o1)c1cc(Cl)sc1Cl	-4	26µM*	9	?	8%	21µM*
CCN(CC)S(=O)(=O)c1ccc(OC)c(NC(=O)CSCc2c(C)noc2C)c1	-4	?	-23	-24%	-1%	23µM*
CN(C)S(=O)(=O)c1ccc(NC=O)cc1	23	-20%	-4	2%	0%	-10%
CCCSc1sc(C(=O)OC)c(-c2cccs2)c1C#N	-4	5%	56	-2%	-7%	8%
CC(=O)NC(c1ccccc1)c1nc(/C=C/c2ccccc2)cs1 (stereo not given)	·	?	-11	·	·	?
CN(C)c1ccc(CNC(=O)C2(C)C=CCN2C(=O)c2ccccc2)cc1 (stereo not given)	·	·	·	·	5%	·
CSc1ccccc1NC(=O)c1ccccn1	4	1.3µM*	-22	?	1%	2.1µM*
Cc1ccc(C(=O)CC2(O)C(=O)N(Cc3ccccc3Cl)c3ccccc32)o1 (stereo not given)	4	?	2	-17%	3%	10µM*
CCOc1ccc(CNC(=O)C2CCN(S(=O)(=O)c3ccc4c(ccn4C)c3)CC2)cc1	·	?	·	·	-2%	-27%
COc1ccccc1CN(C)CC(=O)NC1CCCc2ccccc21 (stereo not given)	-10	15µM*	4	-25%	-1%	?
COC(=O)CNC(=O)CNC(=O)c1nn(-c2ccc(OC)c(OC)c2)c(=O)c2ccccc12	15	-1%	-7	-1%	·	2%
CN(Cc1ccccc1)C(=S)Nc1ccc2nc3n(c(=O)c2c1)CCCCC3	-12	-5%	13	-15%	4%	?

Bioassay records: PubChem, National Center for Advancing Translational Sciences (NCATS)
